Data as given in ChEMBL document CHEMBL3988442, “University of Dundee, Small-Polar-MMV Screening Library” (2021).
Hit rate of the full screen: of about 48,000 compounds, about 13,000 (27%) showed an effect of 50% or more. Some of the results follow.

Test system: Wolbachia pipientis
Test: Anti-Wolbachia Cell-Based Screen
Assay type: functional
Parameters: scale not given: in the data most compounds retested in dose-response had high values
Conditions: 5 µM

| SMILES | Percent Effect [%] |
| --- | --- |
| CSCC(C)(O)CNC(=O)c1ccc(F)cc1Br (stereo unspecified) | -10.01 |
| Cc1ccc(CN(C)C(=O)CN2CCCCC2Cn2cncn2)cc1 (stereo unspecified) | -11.49 |
| Cn1nc(CNC(=O)C2CCC2)cc1C1CC1 | 172.6 |
| Cc1n[nH]c(C2CN(C(=O)c3cc(C4CC4)[nH]n3)CCO2)n1 (stereo unspecified) | 6.266 |
| CC(C)S(=O)(=O)N1C[C@@H](O)[C@H](N(C)Cc2ccc(F)cc2)C1 | 92.86 |
| CC(=O)N1[C@H](CN(C)C)C[C@@H]2CN(C(=O)Cc3cccs3)CC[C@@H]21.O=C(O)C(F)(F)F | 96.5 |
| Cc1cccc(CNC(=O)CCc2c(C)nc3cc(O)nn3c2C)n1 | 101.6 |
| O=C(O)C(F)(F)F.O=C(O)C(F)(F)F.O=C(O)c1cc2c(nc1-c1ccoc1)CCN(CC1CCOC1)CC2 (stereo unspecified) | 7.736 |
| CCN1CCN(C(=O)Cn2nc(C(F)(F)F)c(Br)c2C2CC2)CC1 | 81.51 |
| COc1ccccc1[C@@H]1CN(C(=O)Cc2csc(C)n2)C[C@H]1C(=O)O | 12.9 |
| O=C(c1ccsc1)N1CC[C@H]2C[C@@H](c3nnc(C4CC4)o3)O[C@@H]2C1 | 4.587 |
| CCn1ncc(S(=O)(=O)N[C@@H]2CCC[C@@H](n3ccnc3)[C@@H]2O)c1C | 136.1 |
| c1cc(NCc2cscn2)cc(OCCN2CCCCC2)c1 | 8.828 |
| Cc1cccc(C(=O)N2CCC(C(=O)c3cc(F)ccc3F)CC2)n1 | 159.7 |
| O=C(c1ccc2c(c1)OCO2)N1CCN2C(=O)NC[C@H]2C1 | 6.694 |
| O=C(Nc1ccc(S(=O)(=O)Nc2c(F)cccc2F)cc1)N1CCCC1 | -7.034 |
| CCn1cc(NC(=O)NCC(O)c2ccccc2)cn1 (stereo unspecified) | -11.2 |
| CC(=O)N1CCCN(C(=O)NC(C)c2csc3ccccc23)CC1 (stereo unspecified) | -8.175 |
| CC(C)NC(=O)COc1nc(C(C)C)no1 | -19.75 |
| NC(=O)N1CCCC(C(=O)N2CCc3c(nc(CC4CC4)[nH]c3=O)C2)C1 (stereo unspecified) | 10.65 |
| CN1CC(c2ccccc2)CC2(CCN(CC(=O)N(C)C)CC2)C1 (stereo unspecified) | -1.357 |
| COc1c(C)cnc(CN(C)C(=O)c2ccc(C3CCCO3)s2)c1C (stereo unspecified) | -4.342 |
| COCCNC(=O)c1cc(S(=O)(=O)N2CCCCC2)cs1 | 0.5112 |
| COCCc1noc(CN2CC(C)(c3ccccc3)CCC2=O)n1 (stereo unspecified) | -4.269 |
| O=C(CC1CC1)NCc1cn2c(n1)CN(C(=O)C1CCOCC1)CC2 | 7.38 |
| Cn1ccnc1CN(CCO)C(=O)c1cnc2ccccc2c1 | -19.73 |

| SMILES | Percent Effect [%] |
| --- | --- |
| CC(C)N(Cc1nccn1C)C(=O)c1cnc(O)cn1 | -3.4 |
| CC(=O)NC[C@@H]1C=C(C)[C@H](CC(=O)NCc2cccnc2)C[C@H]1C(C)C | -8.421 |
| CC(C)CNC(=O)Nc1cccc(CN2CCOC2=O)c1 | -15.82 |
| Cc1ccc(N2C[C@H]3CCC[C@@H](CN(C)C)[C@H]3C2)nn1.O=C(O)C(F)(F)F | -2.322 |
| Cc1cc(CN2CC[C@H]3[C@H]2CCN3CC(=O)N(C)C)oc1C.O=C(O)C(F)(F)F.O=C(O)C(F)(F)F | -40.85 |
| Cc1cc(C)n(C2CCCN(C(=O)CCOc3cccc(F)c3)C2)n1 (stereo unspecified) | 118.8 |
| COc1cccc(C(=O)N2CCc3ncnc(C)c3CC2)c1 | -6.547 |
| CCN(CC)c1ncc2c(c1C(=O)O)CCN(C1CCOC1)C2.O=C(O)C(F)(F)F (stereo unspecified) | 12.85 |
| CC(C)CCC(=O)Nc1ncn(CC(=O)N2CCCCCC2)n1 | -19.43 |
| CN1CCN(C2CCN(C(=O)CCC3CCCC3)CC2)CC1.O=C(O)C(=O)O | 6.776 |
| Cc1oc(NC(=O)C(C)N2CCN(CCO)CC2)c(C#N)c1C (stereo unspecified) | 14.13 |
| O=C(c1cccn1Cc1cccs1)N1CCC(C(=O)N2CCCC2)CC1 | 86.86 |
| COc1ccc(CNCc2ccnc(N3CCOCC3)c2)c(OC)c1 | -1.923 |
| Cn1ccnc1C(=O)NCc1cnc2n1CCN(CC1CC1)CC2.O=C(O)C(F)(F)F.O=C(O)C(F)(F)F | 88.03 |
| O=C(O)C(F)(F)F.c1cc(CNCC2Cn3nncc3CO2)co1 (stereo unspecified) | -8.195 |
| CCc1nc(C)c(C2CC(=O)Nc3c2c(-c2cccnc2)nn3C)[nH]1 (stereo unspecified) | 10.2 |
| O=C1[C@@H]2CN(Cc3cc4ccccc4o3)C[C@]2(C(=O)O)CN1CC1CC1 | -11.55 |
| Cc1ccc(C(=O)N2CCC(c3nccn3Cc3ccncc3)CC2)s1 | -4.938 |
| CCc1noc(CS(=O)(=O)CC(=O)N2c3ccccc3CC2C)n1 (stereo unspecified) | 1.089 |
| O=C(CCOc1ccccc1F)N1CCOCC1 | 105.4 |
| O=C(O)C(F)(F)F.OCCN1CCC2(CCc3cc(-c4ccoc4)ccc32)CC1 | -5.602 |
| CN(C)Cc1nc2c(o1)CN(C(=O)NCc1cccc(F)c1)C2.O=C(O)C(F)(F)F | -9.503 |
| COCCN1CCC(NCc2cccc(C)c2)C1 (stereo unspecified) | 89.68 |
| CN(C)CCN1CCc2c(nnn2C)C1COCc1ccccc1.O=C(O)C(F)(F)F.O=C(O)C(F)(F)F (stereo unspecified) | 6.935 |
| Cc1cccc2c(CCNC(=O)NCC[S+](C)[O-])c[nH]c12 (stereo unspecified) | -10.94 |
| CC(C)NC(=O)c1cccc(Oc2ccc3nncn3n2)c1 | 131.1 |

| SMILES | Percent Effect [%] |
| --- | --- |
| Cc1nc(CN)cc(N2CCC(O)(c3ccc(Cl)cc3)CC2)n1 | -14.21 |
| CNC(=O)COc1ccc(CNc2cncc(-n3cccn3)n2)cc1 | 94.6 |
| CCc1ncc2c(n1)CN(C(=O)CNC(=O)C(C)C)C2 | -10.3 |
| CNc1cc(CCNS(=O)(=O)c2ccccc2)nc(-c2ccccn2)n1 | 105 |
| Cc1nc2cc(=O)[nH]n2c(C)c1CC(=O)Nc1cnn(C(C)(C)C)c1 | -8.028 |
| CN(CCc1ccccc1)c1cnn(CC(=O)N2CCSCC2)c(=O)c1 | -7.275 |
| CCn1nccc1CNC(=O)Cn1cc2c(n1)c(C)nn2C(C)C | 116.7 |
| COCCN1CC2(CCCN(c3ncnc4[nH]cnc34)C2)CCC1=O (stereo unspecified) | 2.898 |
| CNC(=O)[C@@H]1C[C@H]2CN(Cc3ccc(C)s3)C[C@H]2N1C(C)=O.O=C(O)C(F)(F)F.O=C(O)C(F)(F)F | 111.1 |
| COc1ncccc1NC(=O)N(Cc1ccc(C(N)=O)cc1)C1CC1 | 99.11 |
| CN1CCN(CC(=O)NCc2ccco2)Cc2ccccc21 | -30.17 |
| COc1cccc2c1OCC(CNC(=O)CSc1nc(N)n[nH]1)C2 (stereo unspecified) | -2.891 |
| CCS(=O)(=O)c1ccc2oc([C@H]3CCN(CC4CCCCC4)C3)nc2c1 | -4.53 |
| CN1CCN(Cc2cccnc2)C(=O)C12CCN(C1CCOC1)CC2.O=C(O)C(F)(F)F.O=C(O)C(F)(F)F.O=C(O)C(F)(F)F (stereo unspecified) | 20.83 |
| CC(C)c1nc(C(=O)NCCn2ccnc2)nn1-c1cccc(F)c1 | 0.4969 |
| O=C(N[C@@H]1CN(Cc2ccoc2)C[C@@H]2CCCO[C@@H]21)C1CCC1 | 85.36 |
| Cc1noc(CS(=O)(=O)c2cc(F)ccc2F)n1 | 2.12 |
| O=C(CN1CCN(c2ncnc3c2CCNCC3)CC1)N1CCCCC1 | -2.249 |
| Cc1ccc(CSc2nc(N)cc(NCCC(N)=O)n2)cc1 | -9.969 |
| CCN1CCCC1CNCc1cc2cc(C)c(C)cc2[nH]c1=O (stereo unspecified) | 108.5 |
| CN(C)C[C@H]1OC[C@@H]2CCN(C(=O)NCc3cccc(F)c3)C[C@@H]21 | 12.45 |
| Cc1cccc(C(C)(C)NC(=O)CCS(C)(=O)=O)c1 | 2.509 |
| Cc1ccc(C(CNC(=O)Cc2nc3ncccn3n2)N(C)C)cc1 (stereo unspecified) | -10.58 |
| CCn1c(C)nnc1CN(C)C1CCN(Cc2cnc(C)cn2)C1 (stereo unspecified) | -10.08 |
| Cc1nccc(C(=O)N2CCCN(Cc3cnn(C(C)C)c3)CC2)n1 | 5.245 |
| COc1cc(C(C)=O)ccc1OCCNCc1ccco1.Cl | -30.68 |

| SMILES | Percent Effect [%] |
| --- | --- |
| Cc1nn(CCC#N)c(C)c1CCC(=O)N(C)Cc1ccsc1 | 21.07 |
| CN(C)C(=O)CNC(=O)CCn1ncc2c(Cl)cccc21 | 7.628 |
| CCn1cc(NC(=O)NCc2ccc(CO)c(F)c2)cn1 | 112.4 |
| Cc1cc(C)n(-c2cccc(NC(=O)N3CCC[C@@H]3CO)c2)n1 | -12.47 |
| Cc1ccc(S(=O)(=O)Nc2ccc(=O)n(C)c2)cc1 | -12.63 |
| COc1ccccc1CCNC(=O)CNC1CCc2nc(C)nn2C1 (stereo unspecified) | -4.852 |
| CC(C)C1CN(S(=O)(=O)c2cccc(C#N)c2)CCS1 (stereo unspecified) | -18.57 |
| Cc1cc(CNc2ccc(CC(=O)N(C)c3ccccc3)cc2)no1 | -7.262 |
| CN(CCCc1cc(-c2cccc(F)c2)n[nH]1)C(=O)Cn1cncn1 | -5.082 |
| COc1cccc2cc(CNCc3ccnc(N4CCCCC4)c3)oc12 | 98.43 |
| CC1(C)CN(C(=O)CC2CCS(=O)(=O)CC2)C[C@]1(C)O | 8.618 |
| O=C1OCCN1Cc1cc(C(F)(F)F)ccc1F | -10.76 |
| Cc1ccc(Cl)c2c1C1(NC(=O)c3cccnc3N1)C(=O)N2 (stereo unspecified) | -5.673 |
| CCOc1cccc2c1OCC(C(=O)NS(=O)(=O)c1ccc(C)s1)=C2 | -6.763 |
| CCNc1cc2c(nn1)CCN(C(=O)c1cccc3c1OCO3)C2 | 107.3 |
| Cc1cc(NCC(=O)N(C)C)c(C(N)=O)cc1F | 4.75 |
| CC(CNC(=O)c1c[nH]nn1)Oc1ccc(Cl)cc1 (stereo unspecified) | 99.95 |
| CC(CNC(=O)c1ccon1)Oc1cccc(Br)c1 (stereo unspecified) | -16.92 |
| CN(C)C1CCN(C(=O)CCc2cc(Br)cs2)CC1 | 1.097 |
| COc1ccc(CCN2CCOC(Cn3nc(C)nc3C)C2)cc1 (stereo unspecified) | 6.569 |
| COC(=O)C(c1cc(F)ccc1F)N(C)C(=O)c1ccccn1 (stereo unspecified) | 114.5 |
| CC(=O)NC1CCCc2c1[nH]c1ccc(F)cc21 (stereo unspecified) | 97.09 |
| CC(C)(C)OC(=O)NC(C)(C)c1noc(CSc2ccccn2)n1 | 18.32 |
